{
  "source": "ChEMBL document CHEMBL1157539",
  "about": "“Thousands of chemical starting points for antimalarial lead identification” (Nature, 2010)",
  "data": [
    {"test_system": "Plasmodium falciparum", "test": "GSK_TCMDC: Inhibition of Plasmodium falciparum 3D7 in whole red blood cells, using parasite LDH activity as an index of growth. Test compounds present at 2uM", "assay_type": "functional", "units": {"Inhibition": "%"}, "values": [
      {"smiles": "CC1CCC(NC(=O)c2nn(-c3ccc(Cl)cc3)c(=O)c3ccccc23)CC1", "note": "(stereo not drawn)", "Inhibition": 91},
      {"smiles": "CCN(CC)CCN(Cc1ccc(-c2ccc(C(F)(F)F)cc2)cc1)C(=O)Cn1c(CCc2ccc(F)c(C#N)c2)nc(=O)c2ccccc21.O=C(O)C(O)C(O)C(=O)O", "Inhibition": 98},
      {"smiles": "COc1ccc(CCNC(=O)c2cnc3c(c2)nc(-c2c[nH]c(-c4ccccc4)n2)n3CCc2c[nH]cn2)cc1", "Inhibition": 96},
      {"smiles": "CC(=NO)C1=C(O)C(c2ccccc2)N(c2ccccc2)C1=O", "note": "(stereo not drawn)", "Inhibition": 99},
      {"smiles": "Cc1cc(O)c(CN(C)Cc2ccc3c(c2)OCO3)cc1C(C)C", "Inhibition": 98},
      {"smiles": "C=CC(=O)Nc1ccc(Cl)cc1C(O)c1ccccc1", "note": "(stereo not drawn)", "Inhibition": 100},
      {"smiles": "Cc1ccccc1C1CCN(C2CCC(NC(=O)/C=C/c3cc(F)ccc3F)CC2)CC1", "note": "(stereo not drawn)", "Inhibition": 85},
      {"smiles": "c1ccc(Oc2ccc(Nc3ccnc(Nc4cccc(CNCCCN5CCOCC5)c4)n3)cc2)cc1", "Inhibition": 100},
      {"smiles": "N#Cc1ccc2[nH]cc(C(=O)CCCCCN(Cc3ccccc3)Cc3ccccc3)c2c1", "Inhibition": 93},
      {"smiles": "Cl.c1ccc2c(NCCCCCCCCNc3ccnc4ccccc34)ccnc2c1", "Inhibition": 100},
      {"smiles": "COc1cc(Cc2cnc(N)nc2N)ccc1OCc1ccc(-c2ccccc2C#N)cc1", "Inhibition": 93},
      {"smiles": "COc1cc(Nc2ccnc3cc(-c4nccs4)ccc23)ccc1OCCCc1nc2ccccc2[nH]1.Cl", "Inhibition": 100},
      {"smiles": "Clc1ccc2nc(-c3cccnc3)[nH]c2c1", "Inhibition": 92}
    ]},
    {"test_system": "Plasmodium falciparum", "test": "GSK_TCMDC: Inhibition of Plasmodium falciparum Dd2 in whole red blood cells, using parasite LDH activity as an index of growth. Test compounds present at 2uM", "assay_type": "functional", "units": {"Inhibition": "%"}, "values": [
      {"smiles": "CN1CCN(CCCN(Cc2ccc(-c3ccc(CNCc4ccc5c(c4)OCO5)cc3)cc2)C(=O)CCC2CCCC2)CC1.O=C(O)C(F)(F)F", "Inhibition": 85},
      {"smiles": "COc1ccc(CNC2Cc3ccccc3C2)cc1-c1ccc(S(=O)(=O)NCCc2ccccn2)s1.O=C(O)C(F)(F)F", "Inhibition": 22},
      {"smiles": "Nc1cc(/C=C/c2ccc([N+](=O)[O-])o2)nc2ccccc12", "Inhibition": 81},
      {"smiles": "C=CCOC(=O)O[C@@H]1[C@@H](OC(=O)OCC=C)[C@@H](OC)O[C@H](COC(c2ccccc2)(c2ccccc2)c2ccccc2)[C@H]1OC(=O)OCC=C", "Inhibition": 96},
      {"smiles": "Cc1ccc(C(=O)Nc2cc(S(=O)(=O)N3CCCC3)ccc2OCC(F)(F)F)cc1", "Inhibition": 3},
      {"smiles": "Fc1ccc(CNc2ncc(-c3ccsc3)c(-c3nccs3)n2)cc1", "Inhibition": 77},
      {"smiles": "COc1ccc(-c2cccc(NC(=O)c3ccc(Cl)cc3)c2)cc1CN1CCCN(C)CC1.O=C(O)C(F)(F)F", "Inhibition": 95},
      {"smiles": "Cc1cc(N/N=C/c2cccc([N+](=O)[O-])c2)c2ccc(F)cc2n1", "Inhibition": 98},
      {"smiles": "CC(C)(C)C(C)(C)Cc1ccc(O)c(CN2CCN(c3ccccc3)CC2)c1", "Inhibition": 98},
      {"smiles": "CC(C)C(C)(C#N)NC(=O)CSc1nc2ccc([N+](=O)[O-])cc2s1", "note": "(stereo not drawn)", "Inhibition": 81},
      {"smiles": "O=C(NCc1ccc(C(F)(F)F)cc1)c1cccc(-c2nnc(-c3cccc(-c4cncnc4)c3)o2)c1", "Inhibition": 79},
      {"smiles": "CCCCCC(=O)N1CCOC(CCN2CCc3c(c4ccccc4n3C)C2)(c2ccc(Cl)c(Cl)c2)C1", "note": "(stereo not drawn)", "Inhibition": 80},
      {"smiles": "CC(C)(C)C(=O)Nc1c(-c2cc(=O)oc3cc4c(cc23)CCC4)oc2ccccc12", "Inhibition": 100},
      {"smiles": "CC(C)(C)NS(=O)(=O)c1cc(C(=O)N2CCC(CCN3CCC(O)(c4cccc(C(F)(F)F)c4)CC3)(c3cccc(F)c3)CC2)c(Cl)cc1F", "Inhibition": 55},
      {"smiles": "CC[C@H](C)CNC(=O)c1cncc(-c2ccc(CNC3CCCC3)cc2)c1.O=C(O)C(F)(F)F", "Inhibition": 5},
      {"smiles": "COc1ccccc1C1CCN(C2CCC(NC(=O)/C=C/c3ccc(C(F)(F)F)cc3F)CC2)CC1", "note": "(stereo not drawn)", "Inhibition": 2},
      {"smiles": "Cc1cc(C)cc(-n2c(C)cc(/C=C3\\SC(=Nc4ccc(Cl)cc4)NC3=O)c2C)c1", "Inhibition": 97},
      {"smiles": "Cc1ccccc1C1CCN(C2CCC(NC(=O)c3ccc(-c4ccccc4)s3)CC2)CC1", "note": "(stereo not drawn)", "Inhibition": 84},
      {"smiles": "Cc1ccccc1C1CCN(C2CCC(NC(=O)/C=C/c3cc(C(F)(F)F)ccc3F)CC2)CC1", "note": "(stereo not drawn)", "Inhibition": 45},
      {"smiles": "Cc1c(CNCCCNc2nc3ccccc3[nH]2)sc(C(F)F)c1Br.Cl", "Inhibition": 5},
      {"smiles": "CC(C)CCn1c(Sc2ccc(C#N)c([N+](=O)[O-])c2)nnc1-c1ccccc1Cl", "Inhibition": 38},
      {"smiles": "O=C(Nc1ccc(Cl)cn1)c1sc2ccccc2c1O", "Inhibition": 18},
      {"smiles": "Nc1c2c(nc3ccc(C(=O)Nc4ccccc4)cc13)CCCC2", "Inhibition": 78},
      {"smiles": "CCCOc1cccc(C(=O)N[C@@H](Cc2ccccc2)[C@H](O)CNCc2cccc(OC)c2)c1", "Inhibition": 18},
      {"smiles": "COc1cc(NC(=O)Nc2cc(C)nc3ccccc23)cc(OC)c1", "Inhibition": 57}
    ]}
  ]
}
